Source: PubChem BioAssay (Tox21)
Values joined by “and” are separate entries in the source; they are usually repeats but may differ in a detail not shown here. Equal entries are not always repeated. Inconclusive results are not listed. A structure can be active in one record and inactive in another. Active and inactive are the calls of the source. Unless noted, the call rests on the fitted dose curve.

What was measured:
[1] = Nuclear factor erythroid 2-related factor 2/antioxidant responsive element (Nrf2/ARE) small molecule agonists: qHTS cell viability counter screen in human keratinocytes (AID 1919968; active means well fitted curve in the direction sought with a large enough effect in the repeat runs; an effect the other way counts as inactive or inconclusive; further: nearly all actives have a fitted effect of over 55% in size; further: potency means the concentration at half of the fitted maximal effect)
Method in brief: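 Stably transfected HaCaT (KeratinoSens), 1,500/well. Test agents in DMSO were applied for 23 h, 37 C/5% CO2. CellTiter-Fluor was incubated 1 h before the fluorescence read.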

[2] = Nuclear factor erythroid 2-related factor 2/antioxidant responsive element (Nrf2/ARE) small molecule agonists: luciferase reporter gene qHTS assay in human keratinocytes (AID 1919969); further: nearly all actives have a fitted effect of over 35% in size; further: potency means the concentration at half of the fitted maximal effect
[3] = target: Gonadotropin-releasing hormone receptor (Homo sapiens) (UniProt P30968); assay: Human gonadotropin-releasing hormone receptor (GnRHR) small molecule agonists, calcium flux assay in GnRHR-HEK293 cells (AID 1920063); further: nearly all actives have a fitted effect of over 35% in size
Method in brief: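 Stable human GnRHR HEK293 line. 18 h plating, then calcium dye for 1 h at 37 C. Agonist-mode compound addition from DMSO stocks; fluorescence monitored 3 min.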

[4] = target: KiSS-1 receptor (Homo sapiens) (UniProt Q969F8); assay: Human kisspeptin (KISS1R) small molecule agonists, calcium flux assay in KISS1R-HEK293 cells (AID 1920064; active means well fitted curve in the direction sought with a large enough effect in the repeat runs; an effect the other way counts as inactive or inconclusive)
Method in brief: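 After overnight (18 h) culture at 37 C/5% CO2, human KISS1R-HEK293 cells received calcium dye for 1 h, then test compound; emission at 540 nm (excitation 480 nm) was tracked for 3 min.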

[5] = G protein-coupled receptor (GPCR) small molecule agonists, calcium flux assay: HEK293 wild type cell line counter screen (AID 1920065)
Method in brief: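 Following 18 h incubation at 37 C/5% CO2, plates got calcium dye for 1 h; compounds, ATP or DMSO were then pinned in and fluorescence followed kinetically (480/540 nm).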

[6] = p53 small molecule agonists, cell-based qHTS assay with human liver microsomes (AID 1963577);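 further: p53 response element beta-lactamase reporter cells with liver microsomes plus NADPH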
Method in brief: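 Steps: plate p53RE-bla cells, incubate 5 h at 37 C; add compound in DMSO; add microsomes (0.5 mg/mL final) and NADPH (0.5 mg/mL final); incubate 16 h at 37 C; add LiveBLAzer, 2 h RT; read fluorescence.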

[7] = p53 small molecule agonists, cell-based qHTS assay with rat liver microsomes (AID 1963578)
Method in brief: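 Metabolic activation is supplied by rat liver microsomes with NADPH (each 0.5 mg/mL final). p53RE-bla cells incubate with compound 16 h at 37 C; reporter activity is measured by LiveBLAzer fluorescence.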

[8] = p53 small molecule agonists, cell-based qHTS assay with rat liver microsomes: qHTS cell viability counter screen (AID 1963580); further: nearly all actives have a fitted effect of over 45% in size
Method in brief: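 Luminescent ATP readout (CellTiter-Glo, 30 min at room temperature) reports viability of p53RE-bla HCT-116 cells after 16 h at 37 C with test compounds under metabolic activation by rat liver microsomes and NADPH at 0.5 mg/mL final each.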

[9] = p53 small molecule agonists, cell-based qHTS assay (AID 1963582; active means well fitted activation curve with a large enough effect in the signal ratio in the repeat runs, not every such curve was filed as active; the % refers to the signal ratio)
Method in brief: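 Measured: fluorescence from cleaved LiveBLAzer substrate. System: p53RE-bla cells, 16 h compound treatment at 37 C, 2 h substrate step at room temperature.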

[10] = target: 5-hydroxytryptamine receptor 2A (Homo sapiens) (UniProt P28223); assay: 5-hydroxytryptamine receptor 2A (HTR2A) small molecule antagonists, cell-based qHTS assay (AID 1963586); further: nearly all actives have a fitted effect of over 45% in size
Method in brief: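 CHO cells stably expressing human HTR2A were plated for 18 h at 37 C, then loaded with calcium dye for 1 h. Compounds were preincubated 5 min at room temperature before DOI (4 nM solution) was added. Kinetic fluorescence was read for 3 min.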

[11] = target: 5-hydroxytryptamine receptor 2A (Homo sapiens) (UniProt P28223); assay: 5-hydroxytryptamine receptor 2A (HTR2A) small molecule agonists, cell-based qHTS assay (AID 1963587); further: nearly all actives have a fitted effect of over 30% in size
Method in brief: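 HTR2A-CHO cells, plated 18 h at 37 C/5% CO2, dye-loaded 1 h at 37 C; compounds in DMSO added by pin tool (agonist mode). Intracellular calcium flux read as kinetic fluorescence on FDSS over 2 min at 1 s intervals.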

[12] = target: Muscarinic acetylcholine receptor M1 (Homo sapiens) (UniProt P11229); assay: Cholinergic receptor muscarinic 1 (CHRM1) small molecule antagonists, cell-based qHTS assay (AID 1963588); further: nearly all actives have a fitted effect of over 40% in size
Method in brief: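 Compounds were tested at 15 concentrations in three independent runs. Dye-loaded CHRM1-CHO cells were exposed 5 min at room temperature before stimulation by acetylcholine added at 50nM. Intracellular calcium was read kinetically on FDSS for 3 min.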

[13] = target: Muscarinic acetylcholine receptor M1 (Homo sapiens) (UniProt P11229); assay: Cholinergic receptor muscarinic 1 (CHRM1) small molecule agonists, cell-based qHTS assay (AID 1963589); further: nearly all actives have a fitted effect of over 35% in size
Method in brief: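 Kinetic fluorescence (1 s intervals) of calcium-sensitive dye in human M1 CHO cells after compound addition; cells pre-incubated 18 h at 37 C/5% CO2 and dye-loaded 1 h.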

[14] = cAMP Responsive Elements (CRE) small molecule agonists, cell-based qHTS assay (AID 1963590)
Method in brief: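 Test agents in DMSO were incubated 3 h at 37 C/5% CO2 with CRE-bla HEK 293T cells seeded 18 h earlier; LiveBLAzer B/G FRET substrate was added and read after 2 h at room temperature.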

[15] = cAMP Responsive Elements (CRE) small molecule antagonists, cell-based qHTS assay (AID 1963591; active means well fitted inhibition curve with a large enough effect in the signal ratio in the repeat runs, not every such curve was filed as active; the % refers to the signal ratio)
Method in brief: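 Reporter line CRE-bla HEK 293T in dialyzed-FBS DMEM; cells preincubated 18 h, treated 3 h with compound plus NKH477 (0.25 uM final); LiveBLAzer FRET, 2 h RT.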

[16] = target: Beta-2 adrenergic receptor (Homo sapiens) (UniProt P07550); assay: Adrenergic beta2 receptor (ADRB2) small molecule antagonists, cell-based qHTS assay (AID 1963592); further: series mostly up to about 92 µM; nearly all actives have a fitted effect of over 50% in size
Method in brief: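 Assay format: CHO-ADRB2 cells, 18-20hr seeding at 37C/5% CO2, then compound plus 1nM isoproterenol agonist mix for 0.5hr RT. Homogeneous time-resolved fluorescence cAMP detection after 1hr, expressed as 665/615 nm ratio.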

[17] = target: Beta-2 adrenergic receptor (Homo sapiens) (UniProt P07550); assay: Adrenergic beta2 receptor (ADRB2) small molecule agonists, cell-based qHTS assay (AID 1963593);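 further: CHO cells stably overexpressing human ADRB2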
Method in brief: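 CHO cells stably over-expressing ADRB2 were plated overnight at 37C, then dosed with compounds plus a stimulation mix containing 100uM IBMX and 25uM Ro-20-1724 for 0.5hr at room temperature. cAMP was measured by HTRF competition, 1hr.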

[18] = target: D(2) dopamine receptor (Homo sapiens) (UniProt P14416); assay: Dopamine D2 receptor (DRD2) small molecule agonists, cell-based qHTS assay (AID 1963594); further: nearly all actives have a fitted effect of over 35% in size
Method in brief: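 HEK293 cells stably expressing DRD2 were cultured 24 h at 37 C, then given Ro20-1724 (0.1 mM final) and compounds for 10 min at room temperature. NKH477 (200nM) was then added for 30 min. cAMP was read by HTRF.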

[19] = target: D(2) dopamine receptor (Homo sapiens) (UniProt P14416); assay: Dopamine D2 receptor (DRD2) small molecule antagonists, cell-based qHTS assay (AID 1963595; active means well fitted inhibition curve with a large enough effect in the signal ratio in the repeat runs, with a control signal flat; the % refers to the signal ratio)
Method in brief: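 HEK293 cells stably expressing DRD2 were preincubated with 0.1 mM Ro20-1724, then with compound for 10 min at room temperature. Cells were stimulated with 200 nM NKH477 plus 12 nM quinpirole for 30 min, and cAMP was read by HTRF.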

[20] = p53 small molecule agonists, cell-based qHTS assay with human liver microsomes: qHTS cell viability counter screen (AID 1963579); further: nearly all actives have a fitted effect of over 45% in size
Method in brief: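 After the 460/530 nm beta-lactamase read, CellTiter-Glo was added to the same wells and luminescence measured after 30 min at room temperature, giving viability of p53RE-bla cells treated 16 h with compounds plus microsomes and NADPH.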

Measured: Potency

Sequence of Muscarinic acetylcholine receptor M1 (Homo sapiens) (P11229 whole entry, looked up): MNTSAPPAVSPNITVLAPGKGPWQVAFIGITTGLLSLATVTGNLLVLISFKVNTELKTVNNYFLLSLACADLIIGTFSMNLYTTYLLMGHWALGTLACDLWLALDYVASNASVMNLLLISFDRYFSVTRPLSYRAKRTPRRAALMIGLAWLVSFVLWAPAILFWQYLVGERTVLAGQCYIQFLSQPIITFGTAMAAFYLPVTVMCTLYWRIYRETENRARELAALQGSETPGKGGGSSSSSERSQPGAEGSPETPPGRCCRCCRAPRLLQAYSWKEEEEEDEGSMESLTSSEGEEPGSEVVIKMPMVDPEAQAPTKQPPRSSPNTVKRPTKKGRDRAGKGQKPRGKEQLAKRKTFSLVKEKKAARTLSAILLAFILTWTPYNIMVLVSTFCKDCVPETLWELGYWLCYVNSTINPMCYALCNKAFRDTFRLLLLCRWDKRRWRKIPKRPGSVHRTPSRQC
Sequence of D(2) dopamine receptor (Homo sapiens) (P14416 whole entry, looked up): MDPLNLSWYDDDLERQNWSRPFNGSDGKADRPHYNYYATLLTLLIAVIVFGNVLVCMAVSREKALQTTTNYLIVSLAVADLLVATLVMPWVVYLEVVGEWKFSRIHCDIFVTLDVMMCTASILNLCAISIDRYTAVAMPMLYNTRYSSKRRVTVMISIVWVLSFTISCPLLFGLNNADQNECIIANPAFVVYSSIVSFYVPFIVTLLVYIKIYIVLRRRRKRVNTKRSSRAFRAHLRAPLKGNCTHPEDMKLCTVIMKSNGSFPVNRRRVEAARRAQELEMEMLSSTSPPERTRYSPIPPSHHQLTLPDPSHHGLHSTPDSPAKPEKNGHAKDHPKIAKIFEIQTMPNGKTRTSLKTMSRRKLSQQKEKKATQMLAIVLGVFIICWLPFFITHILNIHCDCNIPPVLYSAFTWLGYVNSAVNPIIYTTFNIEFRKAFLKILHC
Sequence of Gonadotropin-releasing hormone receptor (Homo sapiens) (P30968 whole entry, looked up): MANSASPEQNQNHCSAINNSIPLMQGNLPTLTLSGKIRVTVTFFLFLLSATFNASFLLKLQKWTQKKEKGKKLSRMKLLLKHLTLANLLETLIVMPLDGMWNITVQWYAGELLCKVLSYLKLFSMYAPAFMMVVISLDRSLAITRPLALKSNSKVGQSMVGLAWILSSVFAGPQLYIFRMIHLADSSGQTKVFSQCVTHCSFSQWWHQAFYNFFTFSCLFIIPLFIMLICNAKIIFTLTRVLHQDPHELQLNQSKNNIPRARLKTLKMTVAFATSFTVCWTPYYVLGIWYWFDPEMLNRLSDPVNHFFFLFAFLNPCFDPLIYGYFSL
Sequence of KiSS-1 receptor (Homo sapiens) (Q969F8 whole entry, looked up): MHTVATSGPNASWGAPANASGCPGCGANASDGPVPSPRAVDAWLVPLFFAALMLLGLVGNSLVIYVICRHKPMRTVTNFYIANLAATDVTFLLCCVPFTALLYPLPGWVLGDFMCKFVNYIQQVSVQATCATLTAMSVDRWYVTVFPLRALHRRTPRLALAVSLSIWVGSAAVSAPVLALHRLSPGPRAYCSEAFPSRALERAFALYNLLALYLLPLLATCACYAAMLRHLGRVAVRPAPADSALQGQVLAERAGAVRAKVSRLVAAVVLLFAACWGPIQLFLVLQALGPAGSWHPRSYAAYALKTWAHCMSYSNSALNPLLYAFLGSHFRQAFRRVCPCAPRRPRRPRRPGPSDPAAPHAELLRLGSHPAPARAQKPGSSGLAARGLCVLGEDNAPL
Sequence of 5-hydroxytryptamine receptor 2A (Homo sapiens) (P28223 whole entry, looked up): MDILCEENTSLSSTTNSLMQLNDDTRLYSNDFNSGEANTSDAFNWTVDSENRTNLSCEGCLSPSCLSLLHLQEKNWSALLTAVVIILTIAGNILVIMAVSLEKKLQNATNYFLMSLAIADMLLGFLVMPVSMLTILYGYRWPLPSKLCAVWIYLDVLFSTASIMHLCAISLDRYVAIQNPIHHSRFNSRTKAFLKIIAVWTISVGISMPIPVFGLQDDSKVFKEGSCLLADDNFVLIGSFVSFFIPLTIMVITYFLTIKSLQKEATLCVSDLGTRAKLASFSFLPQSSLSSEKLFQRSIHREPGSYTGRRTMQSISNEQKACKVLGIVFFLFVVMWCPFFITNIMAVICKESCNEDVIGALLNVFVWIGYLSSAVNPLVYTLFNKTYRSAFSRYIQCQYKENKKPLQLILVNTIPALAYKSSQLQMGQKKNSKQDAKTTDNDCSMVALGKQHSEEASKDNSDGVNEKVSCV
Sequence of Beta-2 adrenergic receptor (Homo sapiens) (P07550 whole entry, looked up): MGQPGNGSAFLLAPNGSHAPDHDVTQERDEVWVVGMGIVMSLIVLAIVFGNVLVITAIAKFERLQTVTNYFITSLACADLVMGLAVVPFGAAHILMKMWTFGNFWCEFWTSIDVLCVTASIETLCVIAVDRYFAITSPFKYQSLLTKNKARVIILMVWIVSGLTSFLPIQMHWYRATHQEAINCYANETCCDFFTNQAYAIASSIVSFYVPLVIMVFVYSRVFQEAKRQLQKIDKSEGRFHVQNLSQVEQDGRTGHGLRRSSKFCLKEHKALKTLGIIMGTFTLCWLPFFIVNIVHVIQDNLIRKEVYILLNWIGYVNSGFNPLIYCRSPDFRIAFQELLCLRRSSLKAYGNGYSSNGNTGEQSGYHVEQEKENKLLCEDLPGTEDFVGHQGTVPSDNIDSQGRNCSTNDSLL

C=CC(C)CCC=C(C)C (centres undefined)
inactive: [1] | [2] | [3] | [4] | [5] | [6] | [7] | [8] | [9] | [10] | [11] | [12] | [13] | [14] | [15] | [16] | [17] | [18] | [19]

c1ccc(CCc2ccccc2)cc1
inactive: [1] | [2] | [3] | [4] | [5] | [6] | [7] | [20] | [9] | [10] | [11] | [12] | [14] | [15] | [16] | [17] | [18] | [19]

N[C@@H](CCC(=O)Nc1ccc([N+](=O)[O-])cc1)C(=O)O
inactive: [1] | [2] | [3] | [4] | [5] | [6] | [7] | [8] | [9] | [10] | [11] | [12] | [13] | [14] | [15] | [16] | [17] | [18] | [19]

CC1=C(CC(=O)O)c2cc(F)ccc2/C1=C\c1ccc(S(C)=O)cc1 (centres undefined)
inactive: [1] | [2] | [3] | [4] | [5] | [6] | [7] | [20] | [16] | [17] | [18] | [19]

O=C1c2cccc(O)c2C(=O)c2c(O)cccc21
inactive: [3] | [4] | [5] | [6] | [7] | [8] | [9] | [10] | [11] | [12] | [13] | [14] | [16] | [17] | [18] | [19]
inactive and 3.35 µM (active): [1]
active: [2] 27.6 µM

Cc1cc(C)c(C)c(O)c1
inactive: [1] | [2] | [3] | [4] | [5] | [6] | [7] | [20] | [9] | [10] | [11] | [12] | [13] | [14] | [15] | [17] | [18] | [19]

CCCCCCCCCCCCCCCCCCOCC(O)CO (centres undefined)
inactive: [1] | [2] | [3] | [4] | [5] | [6] | [7] | [20] | [9] | [10] | [11] | [12] | [13] | [14] | [16] | [17] | [18]

CC(C)CCCC(C)CCO (centres undefined)
inactive: [1] | [2] | [3] | [4] | [5] | [6] | [7] | [20] | [9] | [10] | [12] | [13] | [14] | [15] | [16] | [17] | [18] | [19]
